Inhibition data for 35 compounds are collected here from ChEMBL document CHEMBL4513149, “CO-ADD screening of MMV (CH) - MMV compounds” (2021).

Potency and affinity values are given separately.

The subject of this assay is Klebsiella pneumoniae. Particulars: Concentration 20 uM; ASSAY_TEST Inhibition of Bacterial Growth; detection method Absorption (OD600); MEDIA CAMHB; plate type 384well; NBS; CORNING #3640; time 18 hr.
What is called Inhibition is the drop in the measured response relative to a control, in per cent. Turning to `C[C@H](c1ccc2c(c1)CCCC2)N(C)c1ncc2c(N)nc(N)nc2n1`, the Inhibition is 18.37%. As for `CC(C)(CN)c1nc(-c2ccc(Cl)c(O)c2)c(-c2ccnc(N)n2)[nH]1.O=C(O)C(F)(F)F.O=C(O)C(F)(F)F`, the Inhibition came out at 15.34%. Consider `Cc1ncc(-c2ccnc(Nc3ccc(S(C)(=O)=O)cc3)n2)n1C(C)C` [AZD-5438], for which the Inhibition is 16.86%. On to `NC(=O)c1cc(-c2ccsc2)ccc1OCCOc1ccccc1`, for which the Inhibition is on record as 14.24%.

As for `Cc1noc(C)c1COc1cccc(C(=O)N=c2[nH]cccc2C)c1`, the Inhibition came out at 14.67%.

For the compound `CCc1ccc(C(NCc2nc(N)nc(N(C)C)n2)C(C)C)cc1` (stereo not given), the Inhibition is reported as -6.55%. For `Cc1nc(-c2ccccn2)nc(NCCc2ccc(S(C)(=O)=O)cc2)c1Cl`, the Inhibition amounted to 10.15%. For `O=C(OCc1ccccc1)N1CCC(c2cc(-c3ccncc3)c(-c3ccc(F)cc3)[nH]2)CC1`, the Inhibition is on record as 6.24%. The result for `COc1ccccc1CNC(=O)c1cc(C2CC2)nc2c1cnn2C(C)C` reads 8.65%; that for `CCOC(=O)c1noc(N)c1-c1ccccc1`, 13.91%; that for `Cl.O=C(Nc1ccc(N2CCNCC2)nc1)c1oc(-c2ccccc2)nc1C(F)(F)F`, 2.54%. With `Cc1nn(C(=O)Nc2cccc(C(F)(F)F)c2)c(C)c1Sc1ncccn1` the figure was 9.64%; with `CCOC(=O)c1cc(-c2csc(Nc3c(C)cc(C)cc3C)n2)on1`, 16.59%; with `CC(Oc1ccccc1)C(=O)Nc1nc(-c2ccccn2)cs1` (stereo not given), -2.79%. With `Cc1ccc(-c2nc(CN(Cc3ccccn3)C(C)C)cs2)o1` the figure was 14.74%; with `FC(F)(F)c1cc(NCCc2ccccc2)nc(-c2ccccn2)n1`, -3.94%; with `CNC(=O)C1Cc2c([nH]c3cc(Cl)ccc23)C2(CCN(CCc3ccccc3)CC2)N1` (stereo not given), 10.39%. For `CC(C)(C)n1nc(Cc2cccc3ccccc23)c2c(N)ncnc21`, the Inhibition was found to be 2.54%. For the compound `CC(=O)Nc1ccc(NC(=O)c2cc(-c3cc(Cl)ccc3O)n[nH]2)cc1`, the Inhibition is -16.31%. The result for `CC(C)C(NC(=O)Cc1cccc2ccccc12)C(=O)Nc1cccc(C#N)c1` (stereo not given) reads 13.86%. As to `O=C(Nc1ccnc(-c2cccnc2)n1)c1cc(C(F)(F)F)cc(C(F)(F)F)c1`, the Inhibition was 14.57%. For `O=C(NCc1ccco1)N1CCN(Cc2ccc(Cl)s2)CC1`, the Inhibition is 5.01%.

In the case of `OCc1ccc(-c2cncc(Nc3cccc(Cl)c3)c2)cc1`, the Inhibition came to 12.75%. Take `CCS(=O)(=O)N(Cc1ccco1)Cc1cc2ccc(C)cc2nc1O`: the Inhibition is recorded as 2.3%. With `CCCS(=O)(=O)N1CCC(CO)(Cc2ccccc2C(F)(F)F)CC1` the figure was 9.23%. With `CNC(=O)c1cc(S(=O)(=O)N2CCN(c3ccccn3)CC2)cs1` the figure was 10.77%; with `Nc1ncc(-c2cn[nH]c2)cc1-c1nc2cc(Cl)cnc2[nH]1`, 5.89%; with `CC1=NN(c2nc3ccccc3s2)C(=O)C1Cc1cccc2ccccc12` (stereo not given), 10.99%. As to `O=C(NC1CCCCC1)N1CCN(Cc2ccc3c(c2)OCO3)CC1`, the Inhibition is reported as 10.77%. On to `O=C(N[C@H](Cc1ccccc1)C(=O)Nc1ccccc1N1CCOCC1)c1cccs1`, for which the Inhibition amounted to 11.64%.

As to `O=C(NC1CC1)c1ccc(N2CCOc3ccc(Cl)cc32)s1`, the Inhibition worked out at 15.81%. The result for `CC1CCCCN1C(=O)NCCc1coc(-c2ccc(F)cc2)n1` (stereo not given) reads 15.76%; that for `CCCCc1ccc(NC(=O)Nc2ccc(O[C@H]3CCCC[C@@H]3N(C)c3ccccc3)c(F)c2)cc1`, 12.88%; that for `COc1cccc(OC)c1C(=O)Nc1ccc(Cl)c(-c2nc3ccccc3s2)c1`, 2.41%. For the compound `CC(C)(C)c1cc(C(=O)Nc2cccnc2)cc(C(=O)Nc2cccnc2)c1`, the Inhibition was 16.7%.
